Cruzain noTriton: qHTS Assay for Promiscuous and Specific Inhibitors of Cruzain (without detergent). Potency, µM, for inactives: max response, negative = inhibition, usual class: inhibitors. purified cruzain, Z-FR-AMC fluorescence, no detergent. actives 2.3% (n = 200,000);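 further: plate controls were enzyme without inhibitor for no effect and buffer without enzyme for full effect; nearly all actives have a fitted effect of over 40% in size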
Target sequence (P25779 123-467 limits assumed): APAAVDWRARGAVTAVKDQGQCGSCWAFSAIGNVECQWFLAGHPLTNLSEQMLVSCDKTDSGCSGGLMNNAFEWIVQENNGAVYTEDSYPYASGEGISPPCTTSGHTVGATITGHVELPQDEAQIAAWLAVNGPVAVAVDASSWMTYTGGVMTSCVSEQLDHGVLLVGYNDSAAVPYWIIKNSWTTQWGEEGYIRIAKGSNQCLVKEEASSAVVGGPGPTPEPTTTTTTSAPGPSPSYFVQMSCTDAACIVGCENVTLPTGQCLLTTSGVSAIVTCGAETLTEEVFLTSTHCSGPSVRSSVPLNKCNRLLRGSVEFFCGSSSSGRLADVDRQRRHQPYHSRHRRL
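Purified cruzain at 1.5 nM, pre-incubated 15 min with compound at room temperature in 100 mM sodium acetate pH 5.5, 5 mM DTT, 0.00005% Triton X-100. Reaction started with 2 uM Z-FR-AMC; AMC fluorescence increase over 60 s gives rate.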
Cruzain inh Det: qHTS Assay for Promiscuous and Specific Inhibitors of Cruzain (with detergent) | actives 0.43% (n = 200,000) | Cruzipain (Trypanosoma cruzi), P25779 | AID 1478, 2009 | purified cruzain, Z-FR-AMC fluorescence, 0.01% Triton | Potency, µM, inactives show max response, negative = inhibition, usual class: inhibitors;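 further: plate controls were neutral wells for no effect and buffer without enzyme for full effect; nearly all actives have a fitted effect of over 40% in size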
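Enzyme 1.5 nM, Z-FR-AMC 2 uM, NaOAc 100 mM pH 5.5, DTT 5 mM, Triton X-100 0.01%; 15 min RT compound preincubation; kinetic ex360/em450, 60 s delta.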
Papain inh: qHTS Assay for Inhibitors of Papain: Counterscreen for Cruzain Assay; shares compounds with Cruzain inh Det; purified papain, Z-FR-AMC fluorescence cleavage; Potency, µM, without a hit: max response, negative = inhibition, actives largely listed as inhibitors; actives 41% (n = 410); AID 2161, 2009;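 further: 0% = no-compound wells and -100% = no-enzyme wells; nearly all actives have a fitted effect of over 35% in size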
Target sequence (P00784 whole entry, looked up): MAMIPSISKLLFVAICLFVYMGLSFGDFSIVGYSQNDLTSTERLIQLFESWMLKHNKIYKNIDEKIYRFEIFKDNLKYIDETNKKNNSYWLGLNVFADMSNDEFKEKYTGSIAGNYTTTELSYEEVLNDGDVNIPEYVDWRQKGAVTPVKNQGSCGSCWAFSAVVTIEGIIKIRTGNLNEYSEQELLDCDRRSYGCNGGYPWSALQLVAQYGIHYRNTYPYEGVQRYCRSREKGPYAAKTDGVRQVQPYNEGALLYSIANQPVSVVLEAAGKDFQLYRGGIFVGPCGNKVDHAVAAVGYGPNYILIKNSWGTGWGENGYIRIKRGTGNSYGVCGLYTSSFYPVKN
* = called active by the depositor; ? = inconclusive; . = no result shown; ! = not confirmed by another sample. This is a sample that favours compounds with a hit; in the whole collection about 2.4% have one here. The call rests on the fitted dose curve; in most records, active means well fitted curve in the direction sought with a large enough effect; inconclusive means small, poorly fitted or top-dose-only effect, or another doubt; inactive means no such curve, though single readings can be large; an effect the other way counts as inactive or inconclusive. Potency means the concentration at half of the fitted maximal effect.

SMILES	Cruzain noTriton	Cruzain inh Det	Papain inh
Cc1ccc(C(=O)COC(=O)CNC(=O)C(c2ccccc2)c2ccccc2)cc1[N+](=O)[O-]	-25%	-27%	.
COC(=O)c1cc2sc(C)cc2n1Cc1cccc(OC)c1	-13%	-6%	.
Cc1cc(C)n(-c2nc(C)nc(NCc3ccccc3)n2)n1	-4%	4%	.
Cc1oc2ccc(OCc3ccc(F)cc3)cc2c1C(=O)O	-12%	-3%	.
COc1cc(OC)c(-c2nn3c(-c4cc(C)[nH]n4)nnc3s2)cc1OC	.	.	-63%
O=C(NCCc1nc2ccccc2n1CCCOc1cccc2ccccc12)C1CCCCC1	.	.	-28%
Cc1nc2cc(-c3ccccc3)nn2c(C)c1CCC(=O)N1CCN(c2ccccc2)CC1	?	3%	-30%
COc1ccc(-c2nn3c(-c4cc(-c5ccccc5)n[nH]4)nnc3s2)cc1OC	.	.	-18%
N#Cc1nc(Nc2cc(F)cc(F)c2)nc(NC2CCCC2)n1	.	.	0.32µM*
CCc1ccc(-n2nc(C)c3c(C)cc(=O)n(CC(=O)Nc4ccc(C(C)=O)cc4)c32)cc1	-2%	0%	.
COc1ccc(OCCn2c(CCNC(=O)C3CCCCC3)nc3ccccc32)cc1	.	.	-17%
CNc1oc(/C=C/c2cc(OC)c(OC)c(OC)c2)nc1C#N	10µM*	28µM*	8.9µM*
O=C(Cn1c(=O)sc2ccccc21)Nc1ccccc1	-12%	8%	.
COc1ccc(OC)c(C(=O)COC(=O)CNC(=O)C2CCCCC2)c1	5µM*	4.5µM*	-15%
CC(C)c1ccc(N2C(=O)NC(=O)/C(=C/c3cnc(-c4ccccc4)nc3)C2=O)cc1	-4%	-7%	.
COc1ccc(C2NC(=O)N(C)C3=C2C(=O)N(c2ccc(F)cc2)C3)cc1 (stereo not given)	-6%	-2%	.
N#Cc1nc(Nc2cccc(F)c2)nc(NC2CCCC2)n1	.	.	0.32µM*
Cc1nc(NC(=O)c2ccc(-c3cc4ccccc4oc3=O)cc2)ccc1Br	?	-1%	.
S[C@@H]1CCCN(Cc2ccccc2)C1	-3%	-4%	.
O=C(NNc1nc(-c2ccccc2)c2cc(Br)ccc2n1)c1ccc(S(=O)(=O)N2CCOCC2)cc1	-3%	-2%	.
O=C(Nc1ccccc1)c1ccc2nc(-c3ccco3)c(-c3ccco3)nc2c1	?	?	13µM*
COCCNC(=O)c1[nH]c2cc(C)ccc2c1Sc1ccc(Cl)cc1	7%	-3%	.
CC(=O)Nc1nnc(SCc2ccccc2F)s1	6%	2%	.
N#Cc1nc(Nc2ccc3ccccc3c2)nc(NC2CCCC2)n1	.	.	2µM*
COc1cc(NC(=O)N2CCc3c(sc4c3CCCC4)C2c2ccccc2)cc(OC)c1OC (stereo not given)	?	-3%	.
SMILES	Cruzain noTriton	Cruzain inh Det	Papain inh
COc1cc(OC)c(-c2nn3c(-c4n[nH]c5c4CCC5)nnc3s2)cc1OC	.	.	2%
S=C(NCc1ccc(Cl)c(Cl)c1)Nc1ccc2c(c1)OCO2	-27%	-13%	.
O=C(NCCc1nc2ccccc2n1CCCCOc1ccccc1)C1CCCCC1	.	.	25µM*
CCOC(=O)c1c(C)[nH]c(C)c1S(=O)(=O)N1CCCC(C(=O)NCc2ccc(N(C)C)cc2)C1 (stereo not given)	8%	1%	.
Cc1ccc(C)c(OCCn2c(CCNC(=O)C3CCCCC3)nc3ccccc32)c1	1%	1.3µM*	4%
Nc1nc(N)c2nc(-c3ccccc3)c(N)nc2n1	7.9µM*!	32µM*!	22µM*
O=C(Nc1cc(C(F)(F)F)ccc1Cl)C(NCc1ccccc1)c1ccccc1 (stereo not given)	2%	-5%	.
CCOC(=O)N1CCC(=C2c3ccc(Cl)cc3CCc3cccnc32)CC1	?	-5%	-9%
Nc1nnc(SCC(=O)c2ccccc2)s1	-10%	2%	.
Cc1ccc2[nH]c(=O)c(CN(CCO)Cc3nnnn3Cc3ccccc3)cc2c1	.	.	3%
COc1ccc(C(=O)Nc2nnc(SCc3cc(=O)c4cc(C)ccc4[nH]3)s2)cc1OC	-7%	3%	.
COc1ccc(/C=N/c2c(-c3ccc(OC)cc3)nc3n2CCS3)cc1	?	-8%	.
CCOc1ccc(CNC(=O)c2ccc(Sc3ccc(C)cc3)c(N)c2)cc1OC	7%	0%	.
CCOC(=O)CSc1nc2ccccc2c(=O)n1Cc1ccco1	1%	-5%	.
CCn1c2ccc(F)cc2c2nnc(SCCN3CCCCC3)nc21	13µM*	14µM*	25µM*
COc1cccc(CCNC(=O)c2ccc(Cn3c(SCc4ccccc4)nc4cccnc43)cc2)c1	-19%	-8%	.
Cc1nc2nc(CNC(=O)c3cccc(F)c3)nn2c(C)c1CCC(=O)Nc1cccc(Cl)c1	?	-7%	.
CCCCCn1cc2c(c1-c1ccc(Br)cc1)c(=O)n(C)c(=O)n2C	-7%	-3%	.
O=P(O)(OP(=O)(O)c1ccccc1)c1ccccc1 (tested in a mixture with another compound)	-5%	2%	.
C[C@@H]1C(c2ccccc2)=NN(c2ccccc2)[C@H]1C(=O)N1CCOC1=O	-2%	-2%	.
CCCOc1cccc(C2c3c(oc4ccccc4c3=O)C(=O)N2c2nncs2)c1 (stereo not given)	?	-2%	.
O=C(NC1CC1)c1ccc2nc(-c3ccco3)c(-c3ccco3)nc2c1	.	.	32µM*
CC1CN(c2oc(-c3cccs3)nc2C#N)CC(C)O1 (stereo not given)	?	28µM*	20µM*
COc1cccc(NS(=O)(=O)c2ccc3[nH]c4c(c3c2)CCCCCC4)c1	-29%	-10%	.
COc1ccccc1-c1nn2c(-c3cc(-c4ccccc4)n[nH]3)nnc2s1	.	.	35µM*
SMILES	Cruzain noTriton	Cruzain inh Det	Papain inh
COc1ccc2cc3cc(C(=O)NCCc4ccc(OC)c(OC)c4)oc3nc2c1	?	-16%	.
Cc1cccc(Nc2nnc(SCC(=O)NC3CCCc4ccccc43)s2)c1 (stereo not given)	-5%	-9%	.
Cc1cc(C)cc(NCc2cc(=O)oc3cc(-c4ccccc4)c(O)cc23)c1	?	1%	.
CN(C)S(=O)(=O)c1ccc(C(=O)Nc2nc(-c3cccs3)cs2)cc1	9%	-7%	.
CCC(CC)c1nnc(NC(=O)c2ccc(S(=O)(=O)N3CCc4ccccc4C3)cc2)s1	?	-4%	.
Cc1cccc2cc(COC(=O)C3CCCCC3)c(=O)[nH]c12	-6%	2%	.
FC(F)(F)c1cnc(Sc2nnc(-c3cccs3)n2CC2CCCO2)c(Cl)c1 (stereo not given)	-10%	1%	.
O=C(Nc1nc(-c2ccc(S(=O)(=O)N3CCCCCC3)cc2)cs1)c1cccs1	3.2µM*	-5%	2%
COc1cccc(Cn2c(NCc3ccc(C)cc3)nc3c2c(=O)n(C)c(=O)n3C)c1	-16%	-5%	.
Cc1cccc(N2CCN(S(=O)(=O)c3ccc4c(c3)C(C(C)C)C(=O)N4)CC2)c1C (stereo not given)	-5%	-7%	.
COc1cccc(CNC(=O)c2c(O)nc3ccccn3c2=O)c1	-10%	-1%	.
O=C(NCCc1ccc(Cl)cc1)c1cnc2sc(N3CCOCC3)nn2c1=O	-5%	2%	.
COc1ccc(CCNC(=O)c2c(C)oc3ncn(C)c(=O)c23)c(OC)c1	-11%	0%	.
N[C@](CC1c2ccccc2Oc2ccccc21)(C(=O)O)[C@@H]1C[C@@H]1C(=O)O	-3%	-6%	.
CCCN(CCC)c1nc(C#N)nc(N(CCC)CCC)n1	.	.	2.5µM*
CCOc1ccc2nc(N3CCCC(C(=O)NCCc4ccc(OC)cc4OC)C3)sc2c1 (stereo not given)	?	-5%	.
CCOc1ccccc1NC(=O)Cn1c(=O)n(Cc2ccccc2)c(=O)c2cccnc21	-8%	2%	.
O=C(CNC(=O)C1CCCCC1)OCCOc1ccccc1	.	.	-6%
S=C(NCc1ccncc1)Nc1cccc(Cl)c1	13%	-1%	.
CN(C)c1nc(C#N)nc(N(C)C)n1	.	.	11µM*

High-throughput results (PubChem)
